Measurements reported in PubChem BioAssay (NCI).
“And” between values parts separate entries of the source, which are not always exact repeats. Identical values can stand only once. Compounds without any hit were thinned out: in the full panel of roughly 83,000, 20% have a hit.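 Cell lines were cultured in 96-well plates, exposed to a single compound concentration, and assessed for percent growth 48 hours later.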 Values without a mark were called inactive. The source made the active and inactive calls. How the source made its calls: active means growth percent below 10; inactive means the rest.

Tested on: MDA-MB-468 breast
Assay: NCI-60 one-dose screen, 48 h (100 = growth as untreated, 0 = no growth, -100 = all killed)
Conditions: 10 µM unless noted

NS(=O)(=O)c1ccc(Cn2c(SCC(=O)N/N=C/c3ccccc3O)nc3ccccc3c2=O)cc1
growth: 52%

CC[C@H](Nc1nc(N)nc(N)c1Cl)c1nc2cccc(NCc3ccc(C(=O)NO)cc3)c2c(=O)n1-c1ccccc1
growth: -34.3% (active)

CC(C)=CCc1cc(O)cc2c1OC(C=C(C)C)C1=C2C(=O)C2=C(NCCS2(=O)=O)C1=O (centres undefined)
growth: -27% (active)

COc1cc2c(Nc3ccc(S(N)(=O)=O)cc3)ncnc2c(OC)c1OC
growth: 84%

Cc1cc(=O)oc2cc(OCc3nn4c(Nc5nc6ccccc6s5)c(-c5ccccc5)nc4s3)ccc12
growth: 89.9%

Oc1ccccc1N=Cc1c(O)ccc2ccccc12
growth: 83.2%

C#Cc1cccc(NC(=O)Nc2cccc(NC(=O)CCl)c2)c1
growth: -43.5% [8.25 µM] (active)

Oc1c(I)cc(I)cc1CNCCCN(Cc1ccccn1)Cc1ccccn1
growth: -55.7% (active)

COc1cc2nc3c(=O)n(-c4ccc(C#N)cc4)cnn3c(=O)c2cc1OC
growth: 97.4%

CC(=O)Oc1ccc(C2(c3ccc(OC(C)=O)cc3)C(=O)Nc3ccccc32)cc1
growth: 46.2%

CCOC(=O)/C(C#N)=C/c1cccc(C)c1
growth: 90.9%

CN(C)c1ccc(C(=S)c2ccc(N(C)C)cc2)cc1
growth: -12.3% (active)

CN(C)c1ccc(/C=C\C(=O)c2ccccc2)cc1
growth: 84.8% and 88.3% and 83.9%

CCCCCCCCCCCCCC[n+]1ccc(C)cc1
growth: -29.9% (active)
